Columns and labels:
Format in all cases: functional
[1] = tested on: Plasmodium falciparum; assay: GSK_TCMDC: Inhibition of Plasmodium falciparum 3D7 in whole red blood cells, using parasite LDH activity as an index of growth. Test compounds present at 2uM
[2] = tested on: Plasmodium falciparum; assay: GSK_TCMDC: Inhibition of Plasmodium falciparum Dd2 in whole red blood cells, using parasite LDH activity as an index of growth. Test compounds present at 2uM
[3] = tested on: HepG2; assay: GSK_TCMDC: Percent inhibition of human HepG2 cell line. Test compounds present at 10uM.

| Structure (SMILES) | Inhibition [1] [%] | Inhibition [2] [%] | Inhibition [3] [%] |
| --- | --- | --- | --- |
| CC(=O)Nc1nc(C(=O)Nc2cccc(-c3ccc(-c4nc5cccc(C)c5[nH]4)cc3)c2)cs1 | 100 | 61 | 100 |
| CN1CCCC(COc2cc3c(cc2Br)CCN3C(=O)Nc2ccc(-c3ccncc3)c(Cl)c2)C1 (stereo not given) | 100 | 96 | 99 |
| COc1ccc2nc(-c3ccc(C(=O)NCCCN4CCN(c5cc(Cl)ccc5OC)CC4)cc3OC)[nH]c2c1 | 100 | 24 | 0 |
| CCCCN(CCCC)CCNC(=O)c1cc(OC(F)(F)F)ccc1O | 93 | 90 | 8 |
| C[C@H](Cc1ccc(OCCCCOc2ccc(C[C@@H](C)NC[C@H](O)c3cccc(Cl)c3)cc2)cc1)NC[C@H](O)c1cccc(Cl)c1 | 100 | 92 | 68 |
| C=CCc1cc(OC)ccc1OCCCOc1c(C)nc(N)nc1N.Cl | 92 | 97 | 67 |
| O=C(Nc1ccccc1)N1CCOC(CCN2CCC(F)(F)CC2)(c2ccc(Cl)c(Cl)c2)C1 (stereo not given) | 100 | 100 | 20 |
| CCNC(=O)c1cc(S(=O)(=O)N2CCN(c3ccccn3)CC2)cs1 | 97 | 94 | 7 |
| CC(C)c1ccc(NC(=O)c2ccc(CN3CCCN(Cc4cccc(Cl)c4)CC3)cc2)cc1.O=C(O)C(F)(F)F | 90 | 12 | 45 |
| Cc1nc(-c2nc(N3CCC(O)CC3)ncc2-c2ccsc2)sc1C | 83 | 35 | 6 |
